# Reference: PubChem BioAssay (NCATS)
# Unmarked numbers belong to inactive results. Results filed as inconclusive are left out. A call without a number means that no potency is given here. Active and inactive are the calls of the source. Unless noted, calls come from the whole dose curve; as a rule, active = well fitted curve in the direction sought with a large enough effect; inconclusive = small, poorly fitted or top-dose-only effect, or another doubt; inactive = no such curve, though single readings can be large; an effect the other way counts as inactive or inconclusive.
# Assays:
# [1] = target: Calcium and integrin-binding protein 1 (Homo sapiens) (UniProt Q99828); assay: Confirmatory qHTS for Identification of Calcium Integrin Binding Protein 1 (CIB1) Competitor (AID 1508617); note: nearly all actives have a fitted effect of over 65% in size; note: potency is the fitted concentration of half-maximal effect
# In short: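 Fluorescence polarization competition: CIB1-GST (1 uM final) in 5 mM HEPES pH 7.4, 125 mM NaCl, 5 mM CaCl2, 0.01% Tween20 preincubated 15 min RT with compound (up to 114 uM), then FITC-alphaIIb peptide (100 nM) added, 15 min RT.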
# [2] = Validation of Assay for Modulators of Lamin A Splicing (AID 1459; active = well fitted curve in the direction sought with a large enough effect in the signal ratio; the % refers to the signal ratio;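 note: cells exposed to compound for two days before reading; ratio rise marks activators and ratio drop marks inhibitors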)
# In short: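 S3 HeLa cells stably expressing a lamin A-EGFP splicing minigene and DsRed2 were seeded at 600 cells/well in Opti-MEM with 2% FBS, pin-dosed, and incubated 48 hrs at 37 °C, 5% CO2. Laser-scanning cytometry (488 nm) gave GFP/RFP total intensity ratio.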
# [3] = target: DNA repair nuclease/redox regulator APEX1 (Homo sapiens) (UniProt P27695); assay: qHTS Validation Assay for Inhibitors of the Human Apurinic/apyrimidinic Endonuclease 1 (APE1) (AID 1705;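 note: TAMRA fluorescence gain over two minutes as APE1 cuts a quenched THF abasic duplex; series mostly up to about 57 µM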)
# In short: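 Human APE1 was preincubated with compound for 15 min at room temperature, then 50 nM (final) THF-abasic double-stranded DNA substrate bearing 5'-TAMRA and 3'-BHQ-2 was added. Incision-driven fluorescence rise (ex 525/em 598 nm) was read kinetically.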
# [4] = Counterscreen for APE1 Inhibitors: Fluorescent Dye Displacement Validation Assay (AID 1707)
# In short: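 Thiazole Orange displacement from dsDNA: 250 nM ThO with 50 nM TAMRA-labelled abasic-site (tetrahydrofuran) duplex in 50 mM Tris-HCl pH7.5, 50mM NaCl, 2 mM MgCl2, 0.01% Tween-20. Loss of endpoint fluorescence (ex 480 nm, em 540 nm) flags DNA binders.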
# [5] = target: Ferritin light chain (Equus caballus) (UniProt P02791); assay: qHTS Validation Assay for Identification of Novel General Anesthetics (AID 2323); note: series mostly up to about 77 µM
# In short: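 Competitive displacement of profluorescent 1-aminoanthracene (1-AMA, 50% saturated solution in PBS) from 10 uM horse-spleen apoferritin. Compounds incubated 10 min at room temperature; fluorescence read at 380 nm excitation/535 nm emission, normalized to free 1-AMA and complex, fitted with four-parameter Hill equation.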
# [6] = target: ATP-dependent DNA helicase Q1 (Homo sapiens) (UniProt P46063); assay: qHTS Validation Assay for Inhibitors of RecQ-Like Dna Helicase 1 (RECQ1) (AID 2353)
# In short: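 50 nM RECQ1T1 preincubated 15 min with compound in Tris pH 8.0 buffer with MgCl2, DTT, Tween-20 and 2.5 ug/ml poly(dI-dC); started with 200 nM TAMRA/BHQ-2 forked duplex and 2 mM ATP. Unwinding read as fluorescence (525/598 nm), two reads 2 h apart.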
# [7] = Quantitative high throughput screen for delayed death inhibitors of the malarial parasite plastid, 96 hour incubation (AID 488745); note: potency is the fitted concentration of half-maximal effect; nearly all actives have a fitted effect of over 70% in size
# In short: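 Luciferase-expressing P. falciparum in erythrocytes (2% hematocrit, 0.1% parasitemia) incubated with compound for 96 h at 37 C, 5% CO2, in RPMI 1640 with 0.5% Albumax. Growth inhibition read as decreased luminescence.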
# [8] = Quantitative high throughput screen for delayed death inhibitors of the malarial parasite plastid, 48 hour incubation (AID 488752); note: potency is the fitted concentration of half-maximal effect; nearly all actives have a fitted effect of over 65% in size
# In short: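 Erythrocytes infected with firefly luciferase-expressing P. falciparum (2% hematocrit, 0.1% parasitemia) cultured with compound for 48 h at 37 C, 5% CO2, in RPMI 1640/0.5% Albumax. Growth inhibition read as loss of luminescence.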
# [9] = target: Transient receptor potential cation channel subfamily V member 1 (Homo sapiens) (UniProt Q8NER1); assay: HTS Assay for Compounds that Act as Enhancers of the Vanilloid Receptor 1 (AID 488979)
# In short: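 TRPV1-expressing cells loaded with Fluo-8 calcium dye; compounds added and calcium influx read kinetically for 3 min (agonist phase), then capsaicin at EC20 added and read 2 min more for enhancement. Fluorescence ex 480/em 520 nm.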
# [10] = target: Thyrotropin receptor (Homo sapiens) (UniProt P16473); assay: qHTS Assay for Antagonists of the Thyroid Stimulating Hormone Receptor (AID 488980); note: series mostly up to about 58 µM
# In short: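 HEK293 cells transfected with human TSHR, suspended in HEPES-buffered HBSS with 70 uM RO 20-1724, were treated with compounds plus TSH at EC80 (4 nM final). cAMP was measured by competitive HTRF (cryptate anti-cAMP antibody, cAMP-d2 acceptor).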
# [11] = target: Thyrotropin-releasing hormone receptor (Homo sapiens) (UniProt P34981); assay: qHTS for Small Molecule Agonists and Allosteric Enhancers of Human TRH Receptor: Validation Screen for Agonists (AID 493127;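 active = calcium activation more than 3 SD above the typical response in the agonist read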); conditions: TRH receptor agonist cell assay; at 2 µM; hits give high values
# In short: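 TRHR cells loaded with fluo-8 calcium dye; FDSS kinetic fluorescence (Ex 480/Em 530) read at 1 s/cycle after 23 nL compound addition. Agonist-mode calcium response recorded before the 10 nM TRH (EC20) addition.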
# [12] = target: Galactokinase (Homo sapiens) (UniProt P51570); assay: qHTS Validation Assay for Inhibitors of Human Galactokinase (GALK) (AID 493189)
# In short: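 GALK (5 nM) with 35 uM ATP and 100 uM galactose in HEPES pH8.0, MgCl2, NaCl, DTT, BSA; 1 h at room temperature. Residual ATP read by Kinase-Glo Plus luminescence after 10 min.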
# [13] = Validation screen for small molecules that induce DNA re-replication in SW480 colon adenocarcinoma cells (AID 504364)
# In short: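 SW480 cells (250/well) exposed 48 h at 37 C, 5% CO2, then Hoechst-stained 40 min. Nuclear DNA content imaged by fluorescence scanning (405 nm excitation, 500-530 nm emission); re-replication scored as increased nuclei with elevated intensity.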
# [14] = target: Voltage-gated inwardly rectifying potassium channel KCNH2 (Homo sapiens) (UniProt Q12809); assay: qHTS Assay for Small Molecule Inhibitors of the Human hERG Channel Activity (AID 588834);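 note: potency is the fitted concentration of half-maximal effect; lower thallium flux fluorescence means stronger hERG block; nearly all actives have a fitted effect of over 50% in size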
# In short: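 U2OS cells transduced with hERG via BacMam (MOI ~100), plated 2000/well, loaded with FluxOR thallium dye, compound ~10 min, then stimulation buffer; fluorescence decrease read kinetically; AC50 from Hill fits.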
# [15] = target: Calcium and integrin-binding protein 1 (Homo sapiens) (UniProt Q99828); assay: Primary qHTS for Identification of Calcium Integrin Binding Protein 1 (CIB1) Competitor (AID 1508620);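 note: GST tagged CIB1 binding a fluorescein labelled alphaIIb integrin peptide tracer; top concentration of the series differs between compounds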
# In short: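 Fluorescence polarization competition: CIB1-GST (1 uM final) preincubated with compound 15 min at room temperature, then FITC-labeled alphaIIb peptide (100 nM final) added for another 15 min. Polarization read at Ex 480/Em 540.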
# Chain of Calcium and integrin-binding protein 1 (Homo sapiens) (Q99828 whole entry, looked up): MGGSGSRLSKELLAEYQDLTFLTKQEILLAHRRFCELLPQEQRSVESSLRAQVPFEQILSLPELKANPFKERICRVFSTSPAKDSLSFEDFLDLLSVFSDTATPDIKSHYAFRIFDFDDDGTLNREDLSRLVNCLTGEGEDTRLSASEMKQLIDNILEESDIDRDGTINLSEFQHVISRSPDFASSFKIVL
# Chain of Voltage-gated inwardly rectifying potassium channel KCNH2 (Homo sapiens) (Q12809 whole entry, looked up): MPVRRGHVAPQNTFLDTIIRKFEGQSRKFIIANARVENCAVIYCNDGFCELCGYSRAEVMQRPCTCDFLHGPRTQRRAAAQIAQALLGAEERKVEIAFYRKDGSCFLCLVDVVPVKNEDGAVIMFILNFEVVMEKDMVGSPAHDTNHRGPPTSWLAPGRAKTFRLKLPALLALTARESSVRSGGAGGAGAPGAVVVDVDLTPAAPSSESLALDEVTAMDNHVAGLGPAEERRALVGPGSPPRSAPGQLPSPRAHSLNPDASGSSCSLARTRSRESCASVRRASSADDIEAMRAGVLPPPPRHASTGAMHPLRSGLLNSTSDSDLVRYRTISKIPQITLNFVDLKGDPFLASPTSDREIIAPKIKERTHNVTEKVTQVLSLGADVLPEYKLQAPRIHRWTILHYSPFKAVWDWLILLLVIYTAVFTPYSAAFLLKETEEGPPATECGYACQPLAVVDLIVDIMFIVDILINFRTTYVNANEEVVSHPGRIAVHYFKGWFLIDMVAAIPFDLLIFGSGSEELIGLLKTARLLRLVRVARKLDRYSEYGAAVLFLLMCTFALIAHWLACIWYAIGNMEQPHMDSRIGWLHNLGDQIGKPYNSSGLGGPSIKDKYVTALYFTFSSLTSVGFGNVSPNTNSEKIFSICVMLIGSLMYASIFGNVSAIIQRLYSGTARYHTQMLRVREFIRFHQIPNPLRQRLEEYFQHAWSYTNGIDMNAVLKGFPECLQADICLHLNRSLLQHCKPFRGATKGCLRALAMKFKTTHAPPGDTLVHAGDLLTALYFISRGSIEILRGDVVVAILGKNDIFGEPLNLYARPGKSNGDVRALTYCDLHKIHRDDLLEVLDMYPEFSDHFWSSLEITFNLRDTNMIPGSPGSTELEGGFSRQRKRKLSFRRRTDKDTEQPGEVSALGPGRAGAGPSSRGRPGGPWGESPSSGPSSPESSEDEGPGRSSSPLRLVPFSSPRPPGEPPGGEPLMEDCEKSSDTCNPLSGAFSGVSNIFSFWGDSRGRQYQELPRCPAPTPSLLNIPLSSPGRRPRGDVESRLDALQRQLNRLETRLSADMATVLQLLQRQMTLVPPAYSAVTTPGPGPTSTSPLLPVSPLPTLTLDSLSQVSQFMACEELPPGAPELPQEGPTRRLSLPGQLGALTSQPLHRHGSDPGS
# Chain of Thyrotropin-releasing hormone receptor (Homo sapiens) (P34981 whole entry, looked up): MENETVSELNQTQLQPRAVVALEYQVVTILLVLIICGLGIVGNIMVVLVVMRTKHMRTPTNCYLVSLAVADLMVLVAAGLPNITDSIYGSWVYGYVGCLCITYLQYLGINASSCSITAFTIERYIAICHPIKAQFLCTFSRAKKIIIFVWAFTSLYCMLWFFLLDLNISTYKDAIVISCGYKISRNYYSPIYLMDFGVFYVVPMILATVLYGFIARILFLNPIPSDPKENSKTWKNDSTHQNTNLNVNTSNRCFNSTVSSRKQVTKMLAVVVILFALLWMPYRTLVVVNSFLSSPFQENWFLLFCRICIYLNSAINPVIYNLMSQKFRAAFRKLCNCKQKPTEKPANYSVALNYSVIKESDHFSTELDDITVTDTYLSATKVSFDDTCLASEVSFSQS
# Chain of Ferritin light chain (Equus caballus) (P02791 2-175 limits assumed): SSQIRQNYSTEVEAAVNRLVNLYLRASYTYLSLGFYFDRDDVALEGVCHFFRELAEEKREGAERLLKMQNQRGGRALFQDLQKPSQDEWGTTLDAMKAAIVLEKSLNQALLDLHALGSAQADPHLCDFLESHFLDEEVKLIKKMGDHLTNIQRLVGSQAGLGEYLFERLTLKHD
# Chain of ATP-dependent DNA helicase Q1 (Homo sapiens) (P46063 whole entry, looked up): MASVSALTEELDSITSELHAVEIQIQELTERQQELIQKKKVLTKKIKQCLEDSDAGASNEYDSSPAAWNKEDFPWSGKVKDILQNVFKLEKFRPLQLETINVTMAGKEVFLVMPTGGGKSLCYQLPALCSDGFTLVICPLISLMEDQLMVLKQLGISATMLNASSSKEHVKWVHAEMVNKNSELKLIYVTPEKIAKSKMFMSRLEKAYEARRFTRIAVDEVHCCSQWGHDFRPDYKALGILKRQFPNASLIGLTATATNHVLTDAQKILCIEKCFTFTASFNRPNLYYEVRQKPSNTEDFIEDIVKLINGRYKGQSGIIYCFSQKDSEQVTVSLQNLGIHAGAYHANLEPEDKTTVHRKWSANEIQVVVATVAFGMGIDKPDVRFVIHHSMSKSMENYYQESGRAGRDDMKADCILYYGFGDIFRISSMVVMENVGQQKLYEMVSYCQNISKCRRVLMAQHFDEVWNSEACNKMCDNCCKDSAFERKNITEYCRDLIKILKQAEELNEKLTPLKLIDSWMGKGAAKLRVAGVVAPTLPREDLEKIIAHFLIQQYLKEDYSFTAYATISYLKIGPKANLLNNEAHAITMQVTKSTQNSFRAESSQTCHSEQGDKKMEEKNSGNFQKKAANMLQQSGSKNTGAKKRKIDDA
# Chain of Thyrotropin receptor (Homo sapiens) (P16473 whole entry, looked up): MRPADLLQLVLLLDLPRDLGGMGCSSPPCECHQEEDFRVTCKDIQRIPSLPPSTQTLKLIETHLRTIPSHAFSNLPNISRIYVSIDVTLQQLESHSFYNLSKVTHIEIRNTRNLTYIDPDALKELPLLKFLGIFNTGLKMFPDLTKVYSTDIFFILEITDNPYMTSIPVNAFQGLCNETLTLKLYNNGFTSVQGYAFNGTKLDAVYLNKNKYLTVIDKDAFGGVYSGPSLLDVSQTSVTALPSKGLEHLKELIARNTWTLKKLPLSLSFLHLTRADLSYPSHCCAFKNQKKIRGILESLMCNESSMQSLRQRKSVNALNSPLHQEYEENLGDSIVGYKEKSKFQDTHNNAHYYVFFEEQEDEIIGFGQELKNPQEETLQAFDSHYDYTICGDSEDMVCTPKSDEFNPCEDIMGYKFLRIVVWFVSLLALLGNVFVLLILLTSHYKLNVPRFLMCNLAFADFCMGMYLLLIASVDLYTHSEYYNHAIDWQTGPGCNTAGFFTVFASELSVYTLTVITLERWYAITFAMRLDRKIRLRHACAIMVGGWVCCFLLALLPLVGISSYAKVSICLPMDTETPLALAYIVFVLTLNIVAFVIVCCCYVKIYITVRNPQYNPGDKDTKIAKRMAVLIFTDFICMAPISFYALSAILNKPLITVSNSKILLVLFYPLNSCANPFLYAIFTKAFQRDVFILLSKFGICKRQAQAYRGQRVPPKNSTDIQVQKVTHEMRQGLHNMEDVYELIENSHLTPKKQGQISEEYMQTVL
# Chain of Transient receptor potential cation channel subfamily V member 1 (Homo sapiens) (Q8NER1 whole entry, looked up): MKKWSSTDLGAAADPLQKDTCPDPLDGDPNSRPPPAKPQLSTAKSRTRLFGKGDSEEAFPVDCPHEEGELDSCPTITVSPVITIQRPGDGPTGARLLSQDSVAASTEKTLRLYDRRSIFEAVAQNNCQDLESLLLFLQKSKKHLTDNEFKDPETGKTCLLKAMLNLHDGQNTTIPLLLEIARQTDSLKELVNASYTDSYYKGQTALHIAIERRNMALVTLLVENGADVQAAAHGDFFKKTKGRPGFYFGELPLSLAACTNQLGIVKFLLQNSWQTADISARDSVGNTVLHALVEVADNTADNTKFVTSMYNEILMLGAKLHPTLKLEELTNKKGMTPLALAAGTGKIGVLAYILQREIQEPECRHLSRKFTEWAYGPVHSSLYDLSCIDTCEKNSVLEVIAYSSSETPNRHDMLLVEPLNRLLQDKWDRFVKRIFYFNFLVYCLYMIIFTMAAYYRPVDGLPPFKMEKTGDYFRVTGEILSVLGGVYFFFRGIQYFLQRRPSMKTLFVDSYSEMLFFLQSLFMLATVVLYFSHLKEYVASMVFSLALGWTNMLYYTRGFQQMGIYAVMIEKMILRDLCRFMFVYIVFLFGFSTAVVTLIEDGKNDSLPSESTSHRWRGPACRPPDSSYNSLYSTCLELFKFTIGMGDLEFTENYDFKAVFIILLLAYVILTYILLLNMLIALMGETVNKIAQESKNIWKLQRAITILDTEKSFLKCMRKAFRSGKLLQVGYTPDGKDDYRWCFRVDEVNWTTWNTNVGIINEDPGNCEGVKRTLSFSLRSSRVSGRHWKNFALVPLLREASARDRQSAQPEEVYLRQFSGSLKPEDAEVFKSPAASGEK
# Chain of Galactokinase (Homo sapiens) (P51570 whole entry, looked up): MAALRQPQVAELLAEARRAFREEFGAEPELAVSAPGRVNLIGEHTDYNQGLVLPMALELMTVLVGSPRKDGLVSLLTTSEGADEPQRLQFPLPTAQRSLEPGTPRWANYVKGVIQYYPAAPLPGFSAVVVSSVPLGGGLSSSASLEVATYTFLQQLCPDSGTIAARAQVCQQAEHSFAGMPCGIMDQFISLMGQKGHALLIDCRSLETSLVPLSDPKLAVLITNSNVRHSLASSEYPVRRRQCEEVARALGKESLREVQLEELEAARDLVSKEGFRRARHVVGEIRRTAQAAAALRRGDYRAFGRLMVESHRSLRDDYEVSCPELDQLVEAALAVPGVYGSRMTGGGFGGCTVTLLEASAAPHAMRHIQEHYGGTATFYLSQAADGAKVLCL
# Chain of DNA repair nuclease/redox regulator APEX1 (Homo sapiens) (P27695 whole entry, looked up): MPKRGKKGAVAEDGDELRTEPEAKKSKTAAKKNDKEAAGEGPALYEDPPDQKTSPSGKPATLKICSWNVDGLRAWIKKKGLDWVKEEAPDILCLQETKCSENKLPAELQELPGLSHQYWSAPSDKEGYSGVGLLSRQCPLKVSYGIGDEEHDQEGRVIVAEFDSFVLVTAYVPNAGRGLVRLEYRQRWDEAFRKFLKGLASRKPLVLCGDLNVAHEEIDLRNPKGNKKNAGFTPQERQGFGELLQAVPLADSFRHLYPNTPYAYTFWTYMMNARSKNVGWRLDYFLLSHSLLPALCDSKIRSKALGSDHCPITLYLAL
smiles,measurement,setting,value
Cc1cc(NS(=O)(=O)c2ccc(NC(=O)Cc3ccc(F)c(Cl)c3)cc2)no1,Potency,[1],inactive
CC1(C)N=C(Nc2nc3ccccc3o2)NC2=C1C(=O)CCC2,Potency,[1],inactive
Cc1ccccc1NC(=O)CN1C(=O)N/C(=C\c2cn(-c3cccc(C(=O)O)c3)cn2)C1=O,Potency,[1],inactive
CCOc1ccc(CCNC(=O)c2ccc(N3N=C(C)CC3=O)cc2)cc1OCC,Potency,[1],inactive
Cc1ccc(OCCn2c(CCNC(=O)c3ccsc3)nc3ccccc32)cc1,Potency,[1],inactive
CC(C)c1nc(Nc2nc3ccccc3o2)nc2c1CCCC2,Potency,[1],inactive
CC(O)c1ccc(-c2ccc3ncnc(N4CCOCC4)c3c2)o1 (stereo not given),Potency,[1],inactive
CN1C[C@H](C(=O)N[C@]2(C)O[C@@]3(O)C4CCCN4C(=O)[C@H](Cc4ccccc4)N3C2=O)C[C@@H]2c3cccc4[nH]cc(c34)C[C@H]21 (stereo not given in full),outcome,[2],inactive
same,Potency,[3],inactive
same,Potency,[4],inactive
same,outcome,[5],inactive
same,Potency,[6],inactive
same,Potency,[7],2.94 µM (active)
same,Potency,[8],2.33 µM (active)
same,outcome,[9],inactive
same,outcome,[10],inactive
same,activation,[11],0.625%
same,outcome,[12],inactive
same,outcome,[13],inactive
same,Potency,[14],11.2 µM (active)
COc1ccccc1Nc1cc2ccccc2c(=O)[nH]1,Potency,[1],39.8 µM (active)
O=C(Cc1ccccc1)NC(c1ccco1)c1cc(Cl)c2cccnc2c1O (stereo not given),Potency,[1],inactive
C/C(=C\c1ccc2c(c1)OCO2)C1Nc2cccc3cccc(c23)N1,Potency,[1],inactive
O=[S+]([O-])(Nc1nccs1)c1ccc(NCc2cc(Cl)cc(Br)c2O)cc1,Potency,[1],inactive
O=C(O)c1ccc(O)c2ncc(N3CCC(N4CCOCC4)C3)cc12 (stereo not given),Potency,[1],inactive
COc1cccc(C)c1NC(=O)C(OC(=O)CNC(=O)c1ccccc1)c1ccccc1 (stereo not given),Potency,[15],inactive
FC(F)(F)c1ccccc1-c1nc(NCc2ccc(-c3cccnc3)cc2)c2[nH]cnc2n1,Potency,[15],inactive
Cc1cnc(N2CCC(C(N)=O)CC2)nc1-c1cccc(N(C)C)c1,Potency,[15],inactive
O=C(Nc1nnc(-c2ccncc2)s1)NC12CC3CC(CC(C3)C1)C2,Potency,[15],inactive
Fc1ccc(CNc2nc(-c3ccccc3C(F)(F)F)nc3ccccc23)cc1,Potency,[15],inactive
Cc1cccc(-n2cnc3cc(C(=O)N4CCC(Cc5ccccc5)CC4)ccc32)c1,Potency,[15],inactive
COc1ccc(S(=O)(=O)N2CCN(S(=O)(=O)c3ccc(OC)cc3)CC2)cc1,Potency,[15],inactive
Cc1ccc(NS(=O)(=O)c2ccc3c(c2)NC(=O)CO3)cc1C,Potency,[15],inactive
N#Cc1ccc(-c2ccc(CNc3ccc(N4CCOCC4)cc3)o2)cc1,Potency,[15],inactive
CC1=C(C(=O)Nc2ccon2)C(c2ccccc2Br)N=C(Nc2nc3ccccc3o2)N1 (stereo not given),Potency,[15],inactive
Nc1scc2c(C(=O)O)nn(-c3ccccc3)c(=O)c12,Potency,[15],inactive
CCn1cnc2c(NCCc3cccnc3)nc(C#N)nc21,Potency,[15],inactive
COc1ccc(C2=Nn3c(nnc3-c3ccccc3OC)SC2)c(OC)c1,Potency,[15],inactive
CC(=O)c1ccc(N2CCN(S(=O)(=O)c3ccc4c(c3)C(=O)OC4)CC2)cc1,Potency,[15],inactive
N#Cc1cc(NC(=O)Nc2nnc(-c3ccncc3)s2)ccc1Br,Potency,[15],inactive
